Test results: PubChem BioAssay (Tox21)
Unmarked numbers belong to inactive results. Inconclusive results are not listed. Where a call stands in place of a potency, no number is given. Calls of active or inactive are those of the source. Unless noted, calls come from the whole dose curve; as a rule, active = well fitted curve in the direction sought with a large enough effect in the repeat runs; inconclusive = weak or mixed curves; inactive = no such curve, though single readings can be large; an effect the other way counts as inactive or inconclusive.

Assays:
[1] = qHTS assay for small molecules that induce genotoxicity in human embryonic kidney cells expressing luciferase-tagged ATAD5 (AID 651632); note: nearly all actives have a fitted effect of over 15% in size; note: potency is the fitted concentration of half-maximal effect
Procedure, shortened: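 Increased luciferase signal from ATAD5-tagged reporter cells indicates DNA-damage-driven ATAD5 induction. HEK293T cells are treated for 16 hr at 37C before detection with Amplite.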

[2] = qHTS assay for small molecules that induce genotoxicity in human embryonic kidney cells expressing luciferase-tagged ATAD5 - cell viability (AID 651634; calls by dose curve; note: nearly all actives have a fitted effect of over 25% in size; note: potency is the fitted concentration of half-maximal effect)
Procedure, shortened: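 Cytotoxicity counterscreen in HEK293T cells bearing an ATAD5-luciferase reporter: live-cell protease activity measured by CellTiter-Fluor fluorescence after 15.5 hr compound exposure.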

[3] = qHTS assay for small molecule disruptors of the mitochondrial membrane potential (AID 720635); note: potency is the fitted concentration of half-maximal effect
Procedure, shortened: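 HepG2 cells exposed to compound 1 hr at 37C, then Mito-MPS dye 30 min. Ratio read of aggregate (540/590 nm) versus monomer (490/535 nm) fluorescence.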

[4] = qHTS assay to test for compound auto fluorescence at 590 nm (red) in HepG2 cells (AID 720674)
Procedure, shortened: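 Seeding: 2,000 HepG2 cells/well, MEM/10% FBS, overnight 37 C. Dosing: compound vs DMSO. Incubation: 1 hr, 37 C, 5% CO2. Read: fluorescence 540 ex/590 em, Rose Bengal sodium as red reference.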

[5] = qHTS assay to test for compound auto fluorescence at 535 nm (green) in HepG2 cells (AID 720675)
[6] = qHTS assay to test for compound auto fluorescence at 590 nm (red) in HEK293 cells (AID 720679)
Procedure, shortened: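 Autofluorescence equivalency to Rose Bengal sodium, 540/590nm, in HEK293 cells exposed overnight to 23 nL compound per well.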

[7] = qHTS assay for small molecule disruptors of the mitochondrial membrane potential - cell viability (AID 720634; calls by dose curve; note: nearly all actives have a fitted effect of over 20% in size; note: potency is the fitted concentration of half-maximal effect)
Procedure, shortened: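 After overnight attachment at 37 C, HepG2 cells received compound or DMSO vehicle for 1 hr. Viability is then taken from ATP-driven luminescence following a 30 min room-temperature CellTiter-Glo step.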

[8] = qHTS assay to test for compound auto fluorescence at 460 nm (blue) in HEK293 cells (AID 720678)
Procedure, shortened: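 Auto fluorescence in the blue band was quantified as triamterene equivalency. HEK293 cells were seeded at 2,000/well, dosed after a 4-5 hr attachment, and kept overnight at 37C before the 405/460 nm reading.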

[9] = qHTS assay for small molecule agonists of the p53 signaling pathway - cell viability (AID 651633; calls by dose curve; note: nearly all actives have a fitted effect of over 30% in size; note: potency is the fitted concentration of half-maximal effect)
Procedure, shortened: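 p53RE-bla cells were treated with compound for 16 hours at 37 C. Cytotoxicity was then measured as CellTiter-Glo luminescence after 30 min at room temperature.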

| SMILES | Potency [1] | Potency [2] | Potency [3] | Potency [4] | Potency [5] | Potency [6] | Potency [7] | Potency [8] | Potency [9] | fluorescence, relative to Rose Bengal [4] | fluorescence, % of fluorescein control [5] | fluorescence, % of triamterene [8] | fluorescence, % of fluorescent control [6] |
| --- | --- | --- | --- | --- | --- | --- | --- | --- | --- | --- | --- | --- | --- |
| C=CC(=O)OCCOCC(CC)(COCCOC(=O)C=C)COCCOC(=O)C=C | 28.4 µM (active) | 80.2 µM (active) | inactive | inactive | inactive | inactive | – | – | – | – | – | – | – |
| C=CC(=O)OCCC#N | inactive | inactive | – | inactive | inactive | inactive | inactive | inactive | – | – | – | – | – |
| CCCCCCCCCCCCCOP(=O)(O)O | inactive | – | – | inactive | inactive | inactive | – | inactive | 48.6 µM (active) | – | – | – | – |
| CCCOc1sc(C(=O)N2CCC(c3cc(CN)ccc3F)CC2)c(C)c1Br | inactive | inactive | – | inactive | inactive | inactive | inactive | inactive | – | – | – | – | – |
| COc1ccccc1OCCNCC(O)COc1cccc2[nH]c3ccccc3c12 (configuration not stated) | inactive | – | 23.7 µM (active) | inactive | inactive | inactive | – | – | inactive | – | – | – | – |
| N#CSCSc1nc2ccccc2s1 | – | inactive | 30.6 µM (active) | inactive | inactive | inactive | inactive | inactive | 21.7 µM (active) | – | – | – | – |
| CCCCCCC(C)OC(=O)COc1nc(F)c(Cl)c(N)c1Cl (configuration not stated) | inactive | inactive | 61.1 µM (active) | inactive | inactive | inactive | – | inactive | – | – | – | – | – |
| CC(C)OC(=O)c1cc(C(=O)OC(C)C)cc([N+](=O)[O-])c1 | inactive | – | – | inactive | inactive | inactive | – | – | inactive | – | – | – | – |
| O=C(Oc1ccccc1)c1cccc(C(=O)Oc2ccccc2)c1 | 3.86 µM (active) | inactive | 32.3 µM (active) | inactive | inactive | inactive | – | inactive | – | – | – | – | – |
| NCCCC(O)(P(=O)(O)O)P(=O)(O)O | – | inactive | inactive | inactive | inactive | inactive | inactive | inactive | inactive | – | – | – | – |
| COC(=O)[C@]1(C)CCC[C@@]2(C)[C@H]1CC=C1C=C(C(C)C)CC[C@@H]12 | inactive | – | 54.5 µM (active) | inactive | inactive | inactive | inactive | inactive | – | – | – | – | – |
| Cc1nc(Nc2ncc(C(=O)Nc3c(C)cccc3Cl)s2)cc(N2CCN(CCO)CC2)n1 | inactive | – | – | inactive | inactive | inactive | – | inactive | inactive | – | – | – | – |
| CC(=O)Nc1ccc(O)cc1 | inactive | inactive | inactive | inactive | inactive | inactive | inactive | inactive | – | – | – | – | – |
| CC=O | inactive | – | – | inactive | inactive | inactive | – | inactive | – | – | – | – | – |
| CCCCCCOc1cc(C)c(O)c(C)c1C | inactive | – | 5.51 µM (active) | inactive | inactive | inactive | 27.6 µM (active) | inactive | – | – | – | – | – |
| COc1cc(C(=O)NS(=O)(=O)c2ccccc2C)ccc1Cc1cn(C)c2ccc(NC(=O)OC3CCCC3)cc12 | – | inactive | 9.44 µM (active) | inactive | inactive | inactive | inactive | inactive | 5.96 µM (active) | – | – | – | – |
| COc1cccc(CCc2ccccc2OCC(CN(C)C)OC(=O)CCC(=O)O)c1 (configuration not stated) | inactive | – | – | inactive | inactive | inactive | inactive | inactive | – | – | – | – | – |
| O=C1NCCN1CCN1CCC(c2cn(-c3ccc(F)cc3)c3ccc(Cl)cc23)CC1 | inactive | 29.8 µM (active) | – | inactive | inactive | inactive | inactive | inactive | – | – | – | – | – |
| CCCN(CCc1cccs1)[C@H]1CCc2c(O)cccc2C1 | – | inactive | 24.8 µM (active) | inactive | inactive | inactive | inactive | inactive | inactive | – | – | – | – |
| CC(C(O)c1ccccc1)N(C)CCOC(c1ccccc1)c1ccccc1 (configuration not stated) | inactive | inactive | – | inactive | inactive | inactive | – | inactive | – | – | – | – | – |
| CCN(CC)CCSC(=O)C(c1ccccc1)c1ccccc1 | inactive | – | – | inactive | inactive | inactive | – | – | inactive | – | – | – | – |
| CSc1ccc2c(c1)N(CCC1CCCCN1C)c1ccccc1S2 (configuration not stated) | inactive | – | – | inactive | inactive | inactive | – | inactive | – | – | – | – | – |
| COc1cc(C(C)C)c2c(c1)S(=O)(=O)N(COc1cc(=O)n3cccc(OCCN4CCCCC4)c3n1)C2=O | inactive | inactive | – | – | – | – | inactive | – | – | 0.436% [at 18.6 µM] | -0.0646% [at 18.6 µM] | 0.0293% [at 18.6 µM] | 0.266% [at 18.6 µM] |
| Clc1ccc(C(Cn2ccnc2)OCc2c(Cl)cccc2Cl)c(Cl)c1 (configuration not stated) | inactive | inactive | inactive | – | – | – | inactive | – | – | 0.526% [at 18.6 µM] | -0.003% [at 18.6 µM] | -0.277% [at 18.6 µM] | -0.295% [at 18.6 µM] |
| CCc1ccc(O)c(C(C)(C)C)c1 | inactive | inactive | 8.63 µM (active) | inactive | inactive | inactive | – | inactive | – | – | – | – | – |
| Cc1oc(-c2ccccc2)nc1CCOc1ccc(C[C@H](Nc2ccccc2C(=O)c2ccccc2)C(=O)O)cc1 | inactive | – | 61.1 µM (active) | inactive | inactive | inactive | – | – | 21.7 µM (active) | – | – | – | – |
| CN1[C@@H]2CC[C@H]1CC(OC(=O)C(CO)c1ccccc1)C2 (some centres not stated) | – | – | inactive | inactive | inactive | inactive | inactive | – | – | – | – | – | – |
| CCCCCCCCCCCCCC[n+]1ccccc1 | – | inactive | 21.7 µM (active) | inactive | inactive | inactive | inactive | inactive | – | – | – | – | – |
| O=C1c2c(O)ccc(O)c2C(=O)c2c(NCCNCCO)ccc(NCCNCCO)c21 | – | 9.02 µM (active) | – | – | – | – | inactive | – | 4.52 µM (active) | 0.231% [at 18.6 µM] | -0.149% [at 18.6 µM] | -0.405% [at 18.6 µM] | -1.36% [at 18.6 µM] |
